A selection: hits, their analogues and other compounds. The true share with any hit is near 2.5%.
FLuc inh: firefly luciferase inhibition; Potency, µM (top dose mostly 57.1 µM), for inactives: top-dose activity change, negative = inhibition, hits mostly inhibitors; actives 2.2% (n = 72,000); purified firefly luciferase, luminescence, 8 min; active = well fitted inhibition curve with a large enough effect; inconclusive = small, poorly fitted or top-dose-only effect; note: nearly all actives have a fitted effect of over 40% in size
Target sequence (P08659 whole entry, looked up): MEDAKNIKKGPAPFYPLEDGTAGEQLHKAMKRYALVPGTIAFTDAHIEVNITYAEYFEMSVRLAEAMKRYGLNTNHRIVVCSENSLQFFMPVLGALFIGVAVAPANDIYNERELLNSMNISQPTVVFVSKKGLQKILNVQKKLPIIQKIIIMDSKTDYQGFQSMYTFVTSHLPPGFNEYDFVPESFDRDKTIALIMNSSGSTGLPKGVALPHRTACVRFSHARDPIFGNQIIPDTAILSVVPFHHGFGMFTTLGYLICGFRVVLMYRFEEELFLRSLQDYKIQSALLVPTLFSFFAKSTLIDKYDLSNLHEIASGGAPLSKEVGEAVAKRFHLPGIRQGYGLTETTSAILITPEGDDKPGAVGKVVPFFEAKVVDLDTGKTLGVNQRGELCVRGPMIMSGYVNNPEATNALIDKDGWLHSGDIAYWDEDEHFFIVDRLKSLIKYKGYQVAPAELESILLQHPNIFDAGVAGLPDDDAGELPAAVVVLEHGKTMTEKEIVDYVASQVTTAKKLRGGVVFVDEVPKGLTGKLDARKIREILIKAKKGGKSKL
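Substrate buffer containing 10 uM ATP (pH 7.2 imidazole, Mg2+, KCl, detergent, BSA) is dispensed, compound pinned in, then luciferase/luciferin detector mix added. After 8 min at ambient temperature, light output is measured.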
PK Bst: modulators of Bacillus stearothermophilus pyruvate kinase; purified pyruvate kinase, luminescence ATP production; ribose 5-phosphate activator present at AC10; Potency, µM; actives 1.2% (n = 51,000); AID 361; in the data active = potency below about 11 µM; inconclusive = mostly about 12 µM to 25 µM;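 the screen sought inhibitors and activators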;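 note: scaled between full activation by ribose 5 phosphate and full inhibition by luteolin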
An asterisk follows results filed as active; i = inactive; ? = inconclusive; nt = no result given; [ ] = dose if it differs, or a comment. Unless noted, % is set by controls: 0 for no effect and ±100 for the full control effect; potency is the fitted concentration of half-maximal effect.

SMILES | FLuc inh | PK Bst
COC(=O)c1c(NC(=O)CSc2nnnn2-c2ccc3c(c2)OCO3)sc(C)c1C | 4% | >57
COCc1cc(C)nc2sc3c(=O)n(Cc4ccco4)nnc3c12 | -7% | nt
COc1cc(OC)cc(C(=O)Nn2c(C)nc3ccccc3c2=O)c1 | 1% | >57
COc1cccc(C(=O)/C=C/Nc2cc(C)ccc2O)c1 | 7.9µM* | 5.6*
CCNc1nc(Oc2ccc(C(=O)OC)cc2)nc(SC)n1 | 2% | >57
CCOc1ccc(OCc2ccc(C(=O)N3CCCC3)o2)cc1 | -1% | >57
Cn1cnc2cc(OC(=O)c3ccccc3)ccc21 | 16µM* | i
Cc1ccc2nc3ccc(N4CCN(C)CC4)nn3c(=O)c2c1 | 7.9µM* | nt
COCCn1c(-c2ccccc2F)n[nH]c1=S | 7% | >57
CC(=O)N1CCN(c2ccc(NC(=O)c3ccc(C(C)(C)C)cc3)cc2)CC1 | -14% | >57
CCc1cccc(CC)c1N(COC)C(=O)Cn1c(CO)nc2ccccc21 | 2% | >57
COc1cc(C(=O)OC(C)C(=O)N2CCc3ccccc3C2)ccc1OCC(=O)N1CCOCC1 (centres undefined) | -2% | 11*
Cc1c(C2CC(=O)N(c3ccccc3)C2=O)[nH]n(-c2ccccc2)c1=O (centres undefined) | -4%[25.5 µM] | >26
COc1ccc(C(=O)c2c[nH]c3ccccc23)cc1 | 10µM* | nt
CCSCCOC(=O)C1=C(C)NC(=O)NC1c1cc(OC)ccc1OC (centres undefined) | -2% | nt
Cc1cccn2cc(-c3ccc(F)cc3)nc12 | 7.9µM* | nt
Clc1ccc2nc(N3CCCCC3)sc2c1 | ? | i
CCN(CC)c1ccc(C=N/C(C#N)=C(\N)C#N)cc1 | -5% | >57
CN(C)CCCN1C(=O)C(=O)/C(=C(/O)c2ccc3c(c2)OCO3)C1c1ccco1 (centres undefined) | 0% | >57
CC(C)c1ccc(O)c(O)c(=O)c1 (tested in a mixture with another compound) | -1%[11.4 µM] | nt
COC(=O)c1cc(NC(=O)C2CC=CCC2C(=O)O)cc(C(=O)OC)c1 (centres undefined) | 4% | nt
O=C(O)c1ccc(COc2ccc(CO)cc2Cl)cc1 | -23% | >57
COc1ccccc1C(=O)N1CCCN(C(=O)c2ccccc2OC)CC1 | 0% | >57
COCC(=O)N1CCC2(CC1)CN(Cc1ccc(C#N)cc1)C2 | -3%[11.4 µM] | nt
O=c1cc(-c2ccccc2)nc2nc(CCc3ccccc3)[nH]n12 | -1% | >57
SMILES | FLuc inh | PK Bst
Cc1ccc(N2C(=O)c3ccc(N)cc3C2=O)cc1C | -23% | nt
Nc1nc2c(nc(Br)n2[C@@H]2O[C@H]3COP(=O)(O)O[C@@H]3[C@H]2O)c(=O)[nH]1 | -3% | nt
O=C(/C=C\c1ccc(O)cc1)c1ccc(O)cc1O | 25µM* | nt
CC(C)OC(=O)CSc1ncnc2c1cnn2-c1ccccc1 | -5% | nt
Cn1c(=O)c(=O)n(C)c2cc(S(=O)(=O)N3CCCCCC3)ccc21 | 2% | >57
COc1ccc(NC(=O)N2CCC3(CC2)CCN(C(=O)c2cccn2C)CC3)cc1 | 0%[11.4 µM] | nt
C=C(C)CSc1nnc2n(C)c(=O)c3c4c(sc3n12)CCC4 | 1%[25.5 µM] | >26
COc1ccc(C2C=C(C)Nc3nc(SC)nn32)cc1 (centres undefined) | 2% | >57
CCN1CCN(/C=N/c2nc3c(s2)CCCC3)CC1 | 13µM* | ?
CCOc1ccc(-c2nn3c(-c4ccc(OC)cc4)nnc3s2)cc1 | 0%[25.5 µM] | >11
O=C1Nc2ccccc2C12OCCO2 | 4% | >57
CN(C)C(=O)c1cc(S(=O)(=O)N(C)C)c(Cl)cc1N1CCCC1 | 0% | >57
O=C(NCCCn1ccnc1)c1cccnc1 | 0%[25.5 µM] | >26
COc1cc(C2C(C#N)=C(C)NC3=C2C(=O)c2ccccc23)cc(OC)c1OC (centres undefined) | 0% | >57
Cc1cc(NCCCN2CCOCC2)n2nc(C)c(-c3ccccc3)c2n1 | -2% | >57
Nc1nc(CN2CCOCC2)cs1 | 4% | >57
O=C(c1ccco1)N1CCn2c1nc1ccccc12 | -30% | nt
O=C(CC(c1ccccc1)c1ccccc1O)NCCN1CCOCC1 (centres undefined) | 2% | >57
CC(C)(C)NC(=O)NC(=O)COc1ccccc1C#N | 20µM* | i
CCOC(=O)N1CCN(c2cc(NCCC(=O)O)c3c4c(onc24)-c2ccccc2C3=O)CC1 | ? | i
COc1cc2c(cc1OC)CN(C(=O)C(C)(C)C)CC2 | 0% | nt
O=C(/C=C/N1CCOCC1)c1cc2ccccc2o1 | 13µM* | nt
O=C(c1cc2ccccc2o1)N1CCCCCC1 | -3% | >57
COc1ccccc1C(=O)Nc1ccc2c(c1)OCCO2 | 16µM* | i
Clc1ccc(OCc2nc(-c3ccncc3)no2)c(Br)c1 | 7.9µM* | nt
SMILES | FLuc inh | PK Bst
COc1cccc(NC(=O)Cc2cccs2)c1 | -5% | >57
COc1ccc2nc(N3CCCC3)c(C#N)cc2c1 | -11% | >57
O=C(Cn1nnc(-c2ccc3c(c2)OCO3)n1)N1CCOCC1 | 1% | >57
CCOc1cc(N2C(=O)CC3CS(=O)(=O)CC32)c(OCC)cc1NC(=O)c1ccccc1 (centres undefined) | 1% | >57
Clc1ccc2nc(N3CCNCC3)nc(-c3ccccc3)c2c1 | 2%[25.5 µM] | >26
CC(C)C[C@H]1C(=O)N2CCC[C@H]2[C@]2(O)O[C@](NC(=O)[C@@H]3C=C4c5cccc6[nH]c(Br)c(c56)CC4N(C)C3)(C(C)C)C(=O)N12 (some centres undefined) | -24%[25.5 µM] | nt
Cc1ncoc1C(=O)Nc1nccs1 | -1% | >57
Nc1nc(Nc2cccc(F)c2)nc2ccccc12 | 10µM* | 9.4*
COc1ccccc1-c1cc(C(=O)Nc2cc(C)n(Cc3ccc(Cl)cc3)n2)no1 | -1% | >57
O=C1CC(N2CCN(c3ccc(Cl)c(Cl)c3)CC2)C(=O)N1 (centres undefined) | 2% | >57
CCCc1cc(=O)oc2cc(OCC(=O)OC)cc(OCC(=O)OC)c12 | 1% | nt
O=C(CSc1nnnn1-c1ccccc1)NC(=O)Nc1ccc2c(c1)OCCO2 | 16µM* | nt
O=C(CN1CCOCC1)Nc1ccc(-c2nc3ccccc3[nH]2)cc1 | 16µM* | i
N#Cc1nc(-c2ccc(OCc3ccccc3)cc2)oc1NCCN1CCOCC1 | 3% | 4.5*
CC(Oc1ccc(Cl)cc1Cl)c1nc(-c2ccccn2)no1 (centres undefined) | -7% | nt
CCOC(=O)C1CCN(C(=O)CN(c2ccc(OC)c(OC)c2)S(=O)(=O)c2ccccc2)CC1 | 2% | nt
O=C(O)c1cccc(COc2ccc(CO)cc2Cl)c1 | 1µM* | 0.95*
O=C(Cn1c(NCCO)nc2ccccc21)c1cccs1 | -5% | >57
CCCC(=O)Nc1nc2ccc(OCC)cc2s1 | 13µM* | nt
COc1ccc(C)cc1NC(=O)CSc1nnc(-c2ccc(C)cc2)o1 | 0% | nt
CC(=O)c1sc(NC(=O)c2ccccc2F)nc1C | 16µM* | nt
Cc1ccn2c(-c3csc(NCc4ccco4)n3)c(C)nc2c1 | -2% | nt
Cc1ccc(S(=O)(=O)CC(c2ccccc2)N2CCOCC2)cc1 (centres undefined) | 2% | >57
CCN(CC)c1ccc(NC(=O)c2ccco2)cc1 | 10µM* | ?
Cc1c(C(=O)OC2CCC(C)CC2)[nH]c2c1C(=O)CCC2 (centres undefined) | 16µM* | nt
CC(=O)Nc1ccc(N/C=C/C(=O)c2ccco2)cc1 | 25µM* | i
O=S(=O)(Nc1ccc2c(c1)OCCO2)c1cccs1 | -25% | 4.2*

Screens deposited in PubChem by National Center for Advancing Translational Sciences (NCATS).
